# High-throughput results: PubChem BioAssay, National Center for Advancing Translational Sciences (NCATS)
# This is a sample that favours compounds with a hit; in the whole collection about 21% have one here.
# TDP1 cell CPT = qHTS for Inhibitors of human tyrosyl-DNA phosphodiesterase 1 (TDP1): qHTS in cells in presence of CPT; chicken DT40 Tdp1-/-;hTDP1 cells + 20 nM CPT, ATP luminescence, 48 h; Potency, µM (doses to about 46.2 µM), without a hit: at the top dose activity change, negative = growth inhibition, most hits filed as inhibitors; 12% of 420,000 active; further: potency means the concentration at half of the fitted maximal effect; on the % scale 0 is the no-effect control and ±100 the full control effect; nearly all actives have a fitted effect of over 55% in size
#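 Chicken DT40 Tdp1-/- cells complemented with human TDP1, 400 cells/well, exposed to compounds plus 20 nM camptothecin for at least 48 h at 37 C; viability read as ATP content by CellTiter-Glo luminescence.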
# DT40 TDP1 no CPT = qHTS for Inhibitors of human tyrosyl-DNA phosphodiesterase 1 (TDP1): qHTS in cells in absence of CPT | AID 686978, 2013 | Potency, µM (series often up to 46.2 µM), for the others: top-dose activity change, negative = growth inhibition, usual class: inhibitors | 15% of 420,000 active | DT40 Tdp1-/- hTDP1 cells, no CPT, ATP luminescence, 48 h; further: potency means the concentration at half of the fitted maximal effect; on the % scale 0 is the no-effect control and ±100 the full control effect; nearly all actives have a fitted effect of over 55% in size
#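 Growth kinetics read by CellTiter-Glo luminescence after ≥48 hr at 37 °C. Cells: DT40 Tdp1-/- stably carrying human TDP1, 400 per well, compound exposure in the absence of CPT (DMSO vehicle).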
# IL1B secr inh = qHTS for Inhibitors of Inflammasome Signaling: IL-1-beta AlphaLISA Primary Screen; 4.7% of 360,000 active; THP-1 LPS/ATP IL-1B secretion, AlphaLISA, 16 h; stronger effect = lower value; activity change, % at 57.5 µM; AID 743279, 2014; in the data active means activity change below about -50%; inconclusive means mostly about -30% to -49%; further: on the % scale 0 is the no-effect control and ±100 the full control effect
#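 THP-1 cells pretreated 1 hr with compounds (up to 57.5 uM final), then stimulated with LPS (250 ng/mL final) plus ATP (1.25 mM final); secreted IL-1B measured by AlphaLISA after 16 hr, decreased signal indicating inhibition.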
# DRD3 agonist = qHTS of D3 Dopamine Receptor Agonist: qHTS; D3R DiscoveRx beta-arrestin cells, luminescence, 90 min; max activation, %; AID 652048, 2013; 0.58% of 410,000 active; in the data active means max activation above about 30%; further: 0% is about no effect
# Target sequence (P35462 whole entry, looked up): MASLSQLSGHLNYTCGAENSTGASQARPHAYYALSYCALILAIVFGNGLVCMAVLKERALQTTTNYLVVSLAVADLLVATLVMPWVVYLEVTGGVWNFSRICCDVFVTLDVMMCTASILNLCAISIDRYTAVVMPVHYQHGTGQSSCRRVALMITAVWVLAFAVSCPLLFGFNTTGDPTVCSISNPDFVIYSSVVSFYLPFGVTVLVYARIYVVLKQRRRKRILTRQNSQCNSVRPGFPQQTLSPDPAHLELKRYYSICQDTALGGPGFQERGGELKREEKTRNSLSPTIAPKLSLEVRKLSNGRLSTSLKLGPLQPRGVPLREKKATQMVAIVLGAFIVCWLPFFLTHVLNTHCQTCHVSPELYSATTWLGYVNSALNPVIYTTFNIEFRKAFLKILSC
#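 Agonist-mode cell screen: cells plated at 1500/well and incubated overnight at 37 °C, then exposed to library compounds for 90 min at 37 °C. Detection reagent was added for 30–60 min at room temperature, and luminescence was read.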
# D3 antag = qHTS of D3 Dopamine Receptor Antagonist: qHTS. max response, negative = inhibition, %. 2.5% of 360,000 active. D3R cells, DiscoveRx beta-arrestin luminescence, antagonist mode; stronger effect = lower value; in the data active means max response below about -50%; inconclusive means no clear call, values can overlap the other calls; further: on the % scale 0 is the no-effect control and ±100 the full control effect
#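 Cells expressing the human receptor were seeded at 1500 cells/well, incubated overnight at 37 degrees C in 5% CO2, then exposed to library compounds with dopamine controls for 90 minutes at 37 degrees C before luminescent detection.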
# ClpP mod = qHTS Assay for Activators of ClpP | ATP-dependent Clp protease proteolytic subunit (Bacillus subtilis (strain 168)), P80244 | purified B. subtilis ClpP, FRET peptide cleavage, 20 min | Potency, µM (top dose mostly 57.5 µM), without a hit: at the highest dose activity change, negative = active | 1.9% of 340,000 active | AID 651965, 2013; active means well fitted falling curve with a large enough effect; inconclusive means small, poorly fitted or top-dose-only effect; inactive means no such curve, though single readings can be large or run the other way; further: potency means the concentration at half of the fitted maximal effect; the source files actives as falling curves though it sought activators and does not explain the sign; nearly all actives have a fitted effect of over 65% in size
# Target sequence (P80244 whole entry, looked up): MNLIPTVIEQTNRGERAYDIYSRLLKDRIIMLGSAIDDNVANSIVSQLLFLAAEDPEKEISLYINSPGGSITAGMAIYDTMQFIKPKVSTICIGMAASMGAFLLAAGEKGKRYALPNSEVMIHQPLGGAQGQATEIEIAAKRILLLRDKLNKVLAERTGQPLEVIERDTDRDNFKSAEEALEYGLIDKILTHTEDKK
#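 Buffer: 100 mM Tris/HCl pH8, 100 mM KCl, 0.05% low protease BSA, 2.5% glycerol, 0.01% Tween-20. ClpP 10 microg/mL final; 20 min RT; delta FRET normalized to ADEP and DMSO controls.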
# Starred values were filed as active, the others as inactive; i = inactive; ? = inconclusive; . = no result shown. Unless noted, the call rests on the fitted dose curve; in most records, active means well fitted inhibition curve with a large enough effect; inconclusive means small, poorly fitted or top-dose-only effect; inactive means flat fitted curve, though single readings scatter.
SMILES,TDP1 cell CPT,DT40 TDP1 no CPT,IL1B secr inh,DRD3 agonist,D3 antag,ClpP mod
Cc1ccc(NC(=O)C2=CC(c3ccc(C)cc3)=NS(=O)(=O)N2C)cc1,?,?,19.1,-14.7,-19.4,0.4%
CN(C)c1ccc(/C=C2\SC(N3CCCCC3)=NC2=O)cc1,?,?,-19.6,2.4,-0.2,-1.6%
COc1cc(C(C[N+](=O)[O-])c2c(C)[nH]c3ccccc23)ccc1O (stereo not drawn),-0.8%,-18.5%,-27.0,-1.0,-0.2,-5.8%
Fc1ccc(Oc2ccnc(Cl)n2)c(Cl)c1,18.9%,-1.9%,36.6,1.0,-17.0,.
CCOC(=O)CNC(=O)CSc1ccc(-c2nc3ccccc3[nH]2)cn1,-19.1%,?,?,5.5,-5.8,.
O=C(CN1C(=O)C2CCCCC2C1=O)Nc1cc([N+](=O)[O-])ccc1F (stereo not drawn),-13.1%,9.9%,-3.8,-0.4,3.4,1.8%
O=C(NCCN1CCOCC1)C1CC(=O)N(c2ccc(Cl)cc2)C1 (stereo not drawn),0.7%,-20.5%,28.1,-12.8,2.0,.
OC1CCN(C(=S)Nc2ccc(Oc3ccccc3)cc2)CC1,-13.4%,?,26.5,1.0,-5.3,-3.2%
COc1cccc(/C=N/Nc2nnc(C)n2N)c1O,?,20.6µM*,7.0,-6.0,-10.4,.
CN(Cc1cc(Br)cc(Br)c1N)C1CCCCC1,?,9.44µM*,.,-20.0,.,.
CCNC(=O)C1(C)CCN(Cc2ccccc2C#N)C1 (stereo not drawn),-2.1%,-14.8%,17.6,-3.2,6.5,-1.8%
C/C(=N\OC(=O)c1c(-c2ccccc2Cl)noc1C)c1ccncc1,16.3%,-4.4%,-145.1*,5.9,12.6,.
O=C(CN1C(=O)C2C3C=CC(C4CC34)C2C1=O)Nc1cnc2ccccc2c1 (stereo not drawn),?,?,5.0,11.6,-6.5,.
COCc1ccc(C(=O)N2CCCCC2C(=O)Nc2ccc(-n3nc(C)cc3C)cc2)o1 (stereo not drawn),?,?,i,-2.3,3.1,6.3%
COc1cc(/C(C)=N/NC(=O)c2ccc(CSc3nncn3C)cc2)cc(OC)c1OC,9.3%,2.7%,9.7,7.3,-23.9,-0.8%
CCOC(=O)CSc1nc2cc3c(cc2c(=O)n1CCCC(=O)NCc1ccc2c(c1)OCO2)OCO3,?,?,.,1.2,.,5.5%
O=[N+]([O-])c1ccc(C=NN2CCOCC2)s1,20.6µM*,?,4.7,-8.7,-21.1,1.8%
Cc1ccc(-n2nc3c(N4CCC(C(=O)N(C)Cc5ccccc5)CC4)nnc(C)c3c2C)cc1,-22.6%,-21.1%,.,-10.4,.,-1.7%
CC[N+](CC)(CC)c1ccc(/C=C/c2ccnc3ccccc23)cc1,0.398µM*,0.316µM*,.,.,.,0.7%
Nc1nc(COC(=O)C2CC(=O)N(CCc3ccccc3)C2)nc(Nc2ccccc2)n1 (stereo not drawn),-13.9%,2.3%,14.6,0.7,8.8,0.1%
Cc1ccc(NC(=O)C2(C)CCN2C(=O)Cc2ccc(C(C)C)cc2)cc1 (stereo not drawn),?,23.1µM*,32.0,3.8,24.7,0.9%
COc1ccccc1CNC(=O)C1CCN(S(=O)(=O)c2ccc3nc4c(c(C(=O)O)c3c2)CCCC4)CC1,0.1%,29.1%,-4.9,7.2,-0.1,-3.1%
COC(=O)C1=C(C)N(C(C)C)C(=O)C1(NC(=O)c1ccc(C(C)(C)C)cc1)C(F)(F)F (stereo not drawn),?,?,.,5.5,.,-3.8%
COc1cccc(/C=N/Nc2nc(N3CCCC3)nc(N3CCCC3)n2)c1O,?,20.6µM*,-100.3*,24.4,37.3,-1.4%
C[C@@H](C(=O)N1CCN(Cc2ccc3c(c2)OCO3)CC1)n1nnc2ccccc2c1=O,?,?,-10.8,7.2,13.2,-0.6%
SMILES,TDP1 cell CPT,DT40 TDP1 no CPT,IL1B secr inh,DRD3 agonist,D3 antag,ClpP mod
CCCCC[C@H](C)N1C[C@@H](COCc2ccccc2)Oc2cc(N3CC[C@H](N(C)C)C3)ccc2S1(=O)=O,?,?,-50.1*,-0.2,1.5,-3.4%
CCOC(=O)c1c(NC(=O)/C=C\C(=O)O)sc(C)c1-c1ccccc1,?,?,-98.7*,-4.7,-16.6,.
COc1cccc2sc(N(CCN(C)C)C(=O)/C=C/c3cccs3)nc12,?,20.6µM*,-6.4,-17.8,?,-1.1%
COc1ccc(NC(=O)CSCC(=O)N2CCN(c3cccc(C(F)(F)F)c3)CC2)cc1,?,14.6µM*,-0.1,0.4,4.7,1.7%
COCCNC(=O)C1CCCN(C(=O)c2ccc(OC)c(F)c2)CC1 (stereo not drawn),0.5%,6.0%,4.0,-1.5,4.6,0.4%
CCCCc1nc2sc3c(SCC(=O)NCc4ccco4)ncnc3c2c2c1CCC2,12.6µM*,11.2µM*,17.0,0.1,7.0,2.0%
COc1ccc(CNC(=O)C2CCN(c3cc(C(=O)Nc4cccc(OC)c4)ccn3)CC2)cc1,?,?,-5.4,1.5,-2.1,-8.9%
Cc1ccc(-c2nnc(Nc3cccc(Br)c3)c3ccccc23)cc1S(=O)(=O)N1CCN(C)CC1,13µM*,18.4µM*,.,-8.9,.,?
c1ccc(-c2onc(-c3ccco3)c2-c2ccc3[nH]ccc3c2)cc1,7.94µM*,?,-11.4,5.1,35.8,-7.9%
COc1ccc(-c2nnc(SCc3cccc(Cl)c3)o2)cc1,.,.,.,2.3,.,1.5%
Cc1ccc(-c2[nH]c3ccccc3c2SCCN)cc1,?,14.6µM*,-65.1*,-5.1,-3.3,4.1%
CCn1cc(C(=O)N2CCN(c3cccc(Cl)c3)CC2)c(=O)c2cc(S(=O)(=O)N3CCCCC3)ccc21,-9.5%,0.6%,.,-19.9,.,-1.7%
COc1ccc(CN2CCc3ccccc3C2)c(OC)c1,-0.4%,?,-3.4,-14.4,-64.9*,.
Cc1cc(C(=O)c2ccc(C(C)(C)C)cc2)c(NC(=O)CCl)s1,5.8µM*,4.61µM*,-50.7*,-2.2,-14.4,-3.4%
CC1(C)CCC[C@]2(C)C(CS(=O)c3ccccc3)=C(C=O)CC[C@@H]12 (stereo partly drawn),?,20.6µM*,?,-1.9,7.1,.
Cc1cc([N+](=O)[O-])ccc1NC(c1nnc(-c2ccccc2)o1)c1ccccc1F (stereo not drawn),8.5%,-7.2%,.,2.3,.,1.7%
